The text below walks through data of PubChem BioAssay (Tox21).

Records with an inconclusive call do not appear. Where a call stands in place of a potency, no number is given. Active and inactive are the calls of the source. The call rests on the fitted dose curve; in most records, active means well fitted cell-killing curve with a large enough effect in the repeat runs; inconclusive means weak or mixed curves, or effect the other way; inactive means flat fitted curve, though single readings scatter.
Potency means the concentration at half of the fitted maximal effect.

The nature of this test: cAMP Responsive Elements (CRE) small molecule antagonists, cell-based qHTS assay: qHTS cell viability counter screen (AID 2060913). Further: nearly all actives have a fitted effect of over 40% in size. To be noted: CRE-bla HEK293T viability, CellTiter-Glo luminescence, 5 h; series mostly up to 92.4 µM. The method in brief: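 Cytotoxicity counter screen multiplexed with the CRE-bla antagonist read: HEK293T cells in DMEM with dialyzed FBS and 25 mM HEPES were treated 3 hrs under 0.25 uM final NKH477, then viability measured by CellTiter-Glo luminescence.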
Turning to `CC1=NN(c2cc(Cl)c(S(=O)(=O)O)cc2Cl)C(=O)C1N=Nc1ccc(S(=O)(=O)O)cc1` (centres undefined), the Potency result is “inactive”.
Still for that read-out and setting: next, `Fc1ccccc1`: “inactive”.
The same measure, in the same setting: next, `Nc1ccc(S(=O)(=O)NC(=O)c2ccccc2)cc1`: “inactive”; `O=C(N[C@H](CO)[C@H](O)c1ccc([N+](=O)[O-])cc1)C(Cl)Cl`: “inactive”.
On the same count and under the same terms, next, `O=C1c2ccccc2CCc2ccccc21`: “inactive”; `C=C1C(CCl)(CCl)C2(Cl)C(Cl)C(Cl)C1(Cl)C2(Cl)Cl` (centres undefined): 60.4 µM (active); `CCO[Si](C)(OCC)OCC`: “inactive”.
As to `CN1CCCN=C1/C=C/c1cccs1`, the Potency entry was “inactive”.
Regarding `C/C(=C(\CCOP(=O)(O)O)SC(=O)c1ccccc1)N(C=O)Cc1cnc(C)nc1N`, the viability change, negative = cytotoxic is 1.04% [at 8.39 µM] (inactive).
The same measure, in the same setting: to `N[C@@H](COP(=O)(O)O)C(=O)O` belongs 4.6% [at 18.9 µM] (inactive).
As for `[Cl][Nd]([Cl])[Cl]`, the Potency entry was “inactive”.
The same measure, in the same setting: next, `Cc1oc(=O)oc1CN1CCN(c2cc3c(cc2F)c(=O)c(C(=O)O)c2n3C(C)S2)CC1` (centres undefined): “inactive”; `O=C1CCC(N2C(=O)c3ccccc3C2=O)C(=O)N1` (centres undefined): “inactive”.
For the molecule `CCCc1nn(C)c2c(=O)[nH]c(-c3cc(S(=O)(=O)N4CCN(C)CC4)ccc3OCC)nc12`, the Potency entry is “inactive”.
In the case of `CCOC(=O)c1ccc(C)cc1`, the Potency result was “inactive”.
On the same count and under the same terms, next, `CCc1nn(CCCN2CCN(c3cccc(Cl)c3)CC2)c(=O)n1CCOc1ccccc1`: “inactive”; `CC(C)COC(=O)CC(C(=O)OCC(C)C)S(=O)(=O)O` (centres undefined): “inactive”.
On to `C1CCC2OC2C1` (centres undefined), for which the Potency result is “inactive”.
On to `C/C=C/C(=O)C1=C(C)CCCC1(C)C`, for which the Potency entry was “inactive”.
For the molecule `NC[C@H]1O[C@H](O[C@H]2[C@H](O[C@@H]3O[C@H](CO)[C@@H](O)[C@H]3O)C(O)[C@H](N)C[C@@H]2N)[C@H](N)[C@@H](O)[C@@H]1O` (some centres undefined), the viability change, negative = cytotoxic was 2.15% [at 8.39 µM] (inactive).
Take `C=CCOc1cc(Cl)ccc1C(=O)NCCN(CC)CC`: the Potency entry is “inactive”.
Still for that read-out and setting: to `Cc1ccc(C=O)cc1` belongs “inactive”; to `CC(C)COC(=O)c1ccc(N)cc1`, “inactive”; to `O=C(O)[C@H](O)c1ccccc1`, “inactive”.
The same measure, in the same setting: next, `c1ccc(CCc2ccccc2)cc1`: “inactive”; `CC1=CCC2C(C1)C2(C)C` (centres undefined): “inactive”; `COc1ccc2cc3[n+](cc2c1OC)CCc1cc2c(cc1-3)OCO2`: “inactive”.
For `CCCOCCC`, the Potency result was “inactive”.
Same read-out and setting: to `Nc1cc(S(=O)(=O)O)ccc1O` belongs “inactive”; to `Cc1c(C)n(CCN(C)C)c2ccc(C(=O)OCCN(C)C)cc12`, “inactive”.
In the case of `O=C(C1CCCCC1)N1CC(=O)N2CCCc3ccccc3C2C1` (centres undefined), the Potency result is “inactive”.
Turning to `CCCCCCCCCCCCCC[P+](CCCC)(CCCC)CCCC` (tested in a mixture with another compound), the Potency was 2.45 µM (active).
On the same count and under the same terms, to `C=CCNc1nc(NCC=C)nc(N2CCN(C(c3ccc(F)cc3)c3ccc(F)cc3)CC2)n1` belongs “inactive”; to `Cc1ccsc1C(=CCCN1CCC[C@@H](C(=O)O)C1)c1sccc1C`, “inactive”.
The same measure, in the same setting: to `COC(=O)CCCC(=O)O` belongs “inactive”.
Turning to `Cc1ccccc1OCC(=O)O`, the Potency entry was “inactive”.
As for `CCCCC(CC)CN1C(=O)C2C3C=CC(C3)C2C1=O` (centres undefined), the Potency entry was “inactive”.
Same read-out and setting: to `CC1(C)[C@H]2CC[C@](C)(C2)[C@H]1O` belongs “inactive”; to `Cn1c(=O)cc(Oc2ccc(F)cc2F)c2cnc(NCC(C)(C)O)nc21`, “inactive”.
